In PubChem BioAssay AID492948 (National Center for Advancing Translational Sciences (NCATS), 2010):
Results filed as inconclusive are left out. Values without a mark were called inactive. Activity calls are given as the source filed them. Calls come from the whole dose curve; as a rule, active = well fitted activation curve with a large enough effect; inconclusive = small, poorly fitted or top-dose-only effect; inactive = no such curve, though single readings can be large or run the other way.

Assay: qHTS Assay for Agonists of the Relaxin Receptor RXFP1: V1B Hit Validation;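 note: counter-screen in HEK293 cells expressing V1B rather than RXFP1 for selectivity; nearly all actives have a fitted effect of over 65% in size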;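 for activation: cAMP accumulation with PDE4 inhibitor Ro 20-1724 present during compound exposure; 0% = buffer alone basal and 100% = 29 nM porcine relaxin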
Conditions: HEK293 V1B cells, cAMP TR-FRET, 30 min; series mostly up to 115 µM; activation: at the top concentration
How it was run: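 Cells: HEK293, 2000/well. Cpd 30 min, 37C, 5% CO2, + PDE4 inhibitor Ro 20174. Lyse, HTRF cAMP, 30 min RT. Norm: buffer = 0%, porcine relaxin 29 nM = 100%.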
Potency is the fitted concentration of half-maximal effect.

Compound | Potency | activation
CCCN(CCC)S(=O)(=O)c1cc(CN2C(=O)c3cccnc3C2=O)ccc1OC | 30.9 µM (active) | 
O=C(Nc1ccccc1C(=O)NCCN1CCOCC1)c1ccco1 |  | 3.24% [at 127 µM]
Cc1cc(NC(=O)c2ccccc2F)nc2c1c(=O)oc1ccccc12 | 21.8 µM (active) | 
CCC(=O)Nc1ccc(NC(=O)CSc2nc3c(c(=O)n(C)c(=O)n3C)n2CC)cc1 | 38.9 µM (active) | 
O=S(=O)(Nc1ccccc1C(F)(F)F)c1ccc(-c2ccccn2)s1 | 21.9 µM (active) | 
CCOC(=O)c1sc(NC(=O)CCc2ccc(OC)cc2)nc1C | 15.4 µM (active) | 
CC(C)n1cnc2c(N(C)c3cccc(Cl)c3)nc(N(CCO)CCO)nc21 |  | -3.24%
CCc1cc2c(=O)nc3n(c2s1)Cc1ccccc1/C3=C(/O)c1cccc([N+](=O)[O-])c1 | 3.89 µM (active) | 
O=C(Nc1ccccc1C(=O)NCc1ccccc1)c1ccco1 |  | -0.271% [at 127 µM]
CCN(CC)C(=O)c1cc(Cl)ccc1NC(=O)c1ccco1 |  | 2.42% [at 127 µM]
CC(C)C(=O)Nc1ccc(Nc2ccccc2)cc1 |  | -2.7%
COc1ccc(S(=O)(=O)N2CCOCC2)cc1NC(=O)CSc1nnc2ccccn12 | 3.88 µM (active) | 
CCC(Sc1ccc2nnc(-c3cccnc3)n2n1)C(=O)O (stereo not drawn) | 17.3 µM (active) | 
O=C(Nc1ccccc1C(=O)NCc1ccco1)c1ccco1 |  | 4.18% [at 127 µM]
Cn1c2ccccc2c2nnc(SCC(=O)Nc3cccc(C(=O)O)c3)nc21 | 21.9 µM (active) | 
CCN(CC)S(=O)(=O)c1ccc(C)c(NC(=O)Cn2cnc3cc([N+](=O)[O-])ccc3c2=O)c1 | 34.6 µM (active) | 
O=C(Nc1ccccc1C(=O)NCCc1ccccc1)c1ccco1 |  | 3.59% [at 127 µM]
COc1ccccc1CNS(=O)(=O)c1cc(CN2C(=O)c3cccnc3C2=O)ccc1OC | 27.5 µM (active) | 
Cc1ccccc1NC(=O)c1ccccc1NC(=O)c1ccco1 |  | 9.6% [at 127 µM]

Compound | Potency | activation
CCC1(C)Cc2c(sc3c2c2ncnn2c2nnc(SCC(=O)NCc4ccco4)n32)CO1 (stereo not drawn) | 13.8 µM (active) | 
O=S(=O)(c1cccc(-c2cn3cccnc3n2)c1)N1CCOCC1 | 19.5 µM (active) | 
c1ccc(-c2nnc(-c3ccccn3)c(-c3ccccn3)n2)nc1 |  | -1.59%
c1ccc(COn2nnc3ccccc32)c(COn2nnc3ccccc32)c1 |  | 7.79% [at 44.9 µM]
O=C(O)c1ccc(CN2C(=O)c3ccc(C(=O)O)cc3C2=O)cc1 |  | 0.0432%
O=C(Cn1cnc2c(nnn2-c2ccc(F)cc2)c1=O)NCC1CCCO1 (stereo not drawn) | 8.7 µM (active) | 
Cc1ccc(CN(C)C(=O)c2ccc3c(c2)NC(=O)CS3)o1 |  | -30.6%
COc1ccc(CC(=O)N/N=C/c2cccnc2)cc1OC |  | -5.08%
COc1ccc(-n2nnc3c(=O)n(CC(=O)NCC4CCCO4)cnc32)cc1 (stereo not drawn) | 9.74 µM (active) | 
CN(CC(=O)Nc1ccccc1Cl)C(=O)COC(=O)Cc1c(F)cccc1Cl |  | 3.14% [at 44.9 µM]
CCCC(=O)Nc1ncnc2c1ncn2[C@@H]1O[C@@H]2COP(=O)(O)O[C@H]2[C@H]1OC(=O)CCC | 1.38 µM (active) | 
O=C(Nc1ccccc1C(=O)NCc1ccco1)c1ccccc1 |  | 5.63% [at 127 µM]
O=C(Nc1ccccc1C(=O)N1CCNCC1)c1ccco1 |  | -5.42% [at 127 µM]
O=C(O)c1ccc(N=C2NC(=O)C(CO)(CO)S2)cc1 |  | 5.93% [at 44.9 µM]
Cn1c(=O)c2sccc2n2c(CCCC(=O)NCc3ccco3)nnc12 | 34.6 µM (active) | 
O=C(Nc1ccccc1C(=O)N1CCOCC1)c1ccco1 |  | 0.265% [at 127 µM]
CCOC(=O)CCCCC(=O)c1[nH]c(=O)[nH]c1CSc1nnc2c3cc(Br)ccc3n(C)c2n1 | 10.9 µM (active) | 
COC(=O)[C@@H]1C[C@@]2(O)[C@H](O)[C@H](O)[C@H](O)C[C@H]2N1Cc1cc(F)ccc1F |  | 3.86%
Nc1c(S(=O)(=O)O)cc(NC(=O)c2ccccc2)c2c1C(=O)c1ccccc1C2=O |  | -16.6%
